In PubChem BioAssay (NCATS):
Inconclusive results are not listed. Calls of active or inactive are those of the source. The call rests on the fitted dose curve; in most records, active means well fitted inhibition curve with a large enough effect; inconclusive means small, poorly fitted or top-dose-only effect; inactive means flat fitted curve, though single readings scatter.

Test system: HEK293
Assay: Cytotoxic Profiling of Annotated Libraries Using Quantitative High-Throughput Screening (AID 1296008); further: nearly all actives have a fitted effect of over 60% in size
Conditions: Five cell lines viability, CellTiter-Glo ATP luminescence, 48-72 h; max response: active compounds read low
Procedure, shortened: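 Cytotoxicity was measured as CellTiter-Glo ATP luminescence, read after 10 min at room temperature. Compound treatment of the cells lasted 48 or 72 hr at 37 degrees Celsius in a qHTS format.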
On the % scale 0 is the no-effect control and ±100 the full control effect; potency means the concentration at half of the fitted maximal effect.

SMILES	Potency	max response
O=C(c1cc2c(cc1F)OC(c1ccc(F)cc1)(c1ccc(Cl)cc1Cl)O2)N1CCOCC1 (stereo not drawn)	11.6 µM (active)	
CC[C@@](C)(Nc1ccnc(-c2c[nH]c3ncccc23)n1)C(=O)NCC(F)(F)F		-4.43% (inactive)
C[C@@H]1CN(Cc2ccccc2)C[C@H]1c1nc2c(cnn2C2CCOCC2)c(=O)[nH]1		2.89% (inactive)
Nc1nc2c(c(=O)[nH]1)C[C@@H](CCc1ccc(C(=O)N[C@@H](CCC(=O)O)C(=O)O)cc1)CN2	0.206 µM (active)	
CC1=C(C(=O)O[C@@H]2O[C@H](COC3OCC(O)C(O)C3O)[C@@H](O)[C@H](O)[C@H]2O)C(C)(C)CCC1 (stereo partly drawn)		-9.72% (inactive)
NC(=O)c1cccc2cn(-c3ccc(C4CCCNC4)cc3)nc12 (stereo not drawn)	7.31 µM (active)	
C=C1C(=O)O[C@@H]2C/C(C)=C\C(=O)/C=C(\C)[C@@H](OC(=O)/C(C)=C\C)[C@H](O)[C@@H]12	1.61 µM (active)	
Cc1c2cc(c(C(=O)O)c1C)OC1OC(C(O)C(O)C1O)C(O)C(O)C1OC(O2)C(O)C(O)C1O (stereo not drawn)		-0.813% (inactive)
CN1CCN(Cc2ccc(-c3cnc4[nH]cc(-c5ccc6[nH]ccc6c5)c4c3)cc2)CC1	6.51 µM (active)	
Cc1cc(Nc2cc(N3CCN(C)CC3)nc(/C=C/c3ccccc3)n2)n[nH]1	3.66 µM (active)	
CCOCCn1nc(CC)c2nc(N3CCC(C(=O)O)CC3)nc(Nc3cc(C)ccn3)c21		-20% (inactive)
CC(Oc1cc(-n2cnc3ccc(CN4CCN(C)CC4)cc32)sc1C(N)=O)c1ccccc1C(F)(F)F (stereo not drawn)	1.3 µM (active)	
C[C@H]1C(=O)N2c3ccccc3[C@@]3(O)C[C@@H]4C(=O)N[C@](C)(c5nc6ccccc6c(=O)n54)N1[C@@H]23		-0.775% (inactive)
CC1(O)CC(O)C2(O)C=COC(O[C@@H]3O[C@H](CO)[C@@H](O)[C@H](O)[C@H]3O)C12 (stereo partly drawn)		4.59% (inactive)
Cc1nc(Nc2n[nH]c3c2CN(C(=O)NC(CN(C)C)c2ccccc2)C3(C)C)c2sccc2n1 (stereo not drawn)	0.0146 µM (active)	
CCN(CC)CCN(Cc1ccc(-c2ccc(C(F)(F)F)cc2)cc1)C(=O)Cn1c(SCc2ccc(F)cc2)nc(=O)c2c1CCC2	3.66 µM (active)	
C[C@H](NC(c1cccc(C[P+](=O)O)c1)[C@H](C)O)c1ccc(Cl)c(Cl)c1 (stereo partly drawn)		-17.8% (inactive)
CC1(C)CC[C@]2(C(=O)O)CC[C@]3(C)C(=CCC4[C@@]5(C)CC[C@H](O[C@@H]6O[C@H](CO)[C@@H](O)[C@H](O)[C@H]6O[C@@H]6O[C@H](CO)[C@@H](O)[C@H](O)[C@H]6O)[C@@](C)(CO)C5CC[C@]43C)[C@@H]2C1 (stereo partly drawn)		-6.18% (inactive)
